Experimental data taken from the supplement of paper PMC7411054.
Where a name gives a salt, the structure may show the parent alone.

Experiments:
Experiment in all cases: lowest phenotypically active concentration; higher = less potent
Settings in all cases: treatment time: 24 h
[1] = system: A549-ACTB-RAB5A
In short: (§1)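 Two criteria together defined phenotypic activity: deviation and reproducibility. Deviation meant ≥3 of 4 wells beyond the 95th percentile of Euclidean distances in solvent control wells, and reproducibility meant a median replicate Pearson correlation above the 95th percentile of non-replicates. Wells had been treated for 24 h at 0.3, 1, 3 or 9 µM in fifteen gene-edited A549, HepG2 and WPMY1 reporter lines before live imaging.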

[2] = system: A549-CANX-COX4
In short: as §1

[3] = system: A549-GM130-SQSTM1
In short: as §1

[4] = system: A549-TP53BP1-CLTA
In short: as §1

[5] = system: A549-TUBA1B-RELA
In short: as §1

[6] = system: HepG2-TP53BP1-CLTA
In short: as §1

[7] = system: HepG2-TUBA1B-RELA
In short: as §1

[8] = system: WPMY1-ACTB-RAB5A
In short: as §1

[9] = system: WPMY1-CANX-COX4
In short: as §1

[10] = system: WPMY1-TUBA1B-RELA
In short: as §1

Measured: lowest phenotypically active concentration

Cc1sc2c(c1C)C(c1ccc(Cl)cc1)=N[C@@H](CC(=O)OC(C)(C)C)c1nnc(C)n1-2
1 µM: [10]
≤ 0.3 µM: all other assays above

O=c1[nH]c2ccccc2n1C1CCN(CCCC(c2ccc(F)cc2)c2ccc(F)cc2)CC1 [pimozide]
9 µM: [1] | [3]
3 µM: [5] | [7]

CC(C)(N)Cc1ccccc1 [phentermine]
9 µM: [2]
3 µM: [4]

C[C@H](CCC(=O)O)C[C@H](C)C[C@H](C)C(=O)/C=C(\O)[C@H](C)C[C@H](C)C/C=C/[C@@H](C)[C@@H](O)[C@@H](C)[C@@H](O)C[C@@H]1CC[C@@](C)([C@H]2CC[C@@](C)([C@@H](C)O)O2)O1 [Ionomycin free acid]
3 µM: [8]
9 µM: [2] | [7] | [9]

CC[C@H]1CN2CC[C@H]1C[C@@H]2[C@@H](O)c1ccnc2ccc(OC)cc12 [Hydroquinidine HCl]
9 µM: [1] | [5] | [8] | [9] | [10]

O=C(NCCN1CCC2(CC1)C(=O)NCN2c1cccc(F)c1)c1ccc(F)c(F)c1 [ML 298 hydrochloride]
3 µM: [1] | [5]
9 µM: all other assays above

COC1=CC(C)=C[C@@H](C)[C@@H](O)[C@@H](C)CC(C)=CC=C[C@H](OC)[C@@H]([C@@H](C)[C@@H](O)[C@H](C)[C@@]2(O)C[C@@H](O)[C@H](C)[C@@H](C(C)C)O2)OC1=O [Bafilomycin A1]
≤ 0.3 µM: [1] | [3] | [5]
9 µM: [2] | [6]
1 µM: [8]
3 µM: all other assays above

N#CC(C#N)=NNc1cccc(Cl)c1
3 µM: [10]
9 µM: all other assays above

CN1C[C@H](C(=O)N[C@]2(C)O[C@@]3(O)[C@@H]4CCCN4C(=O)[C@H](Cc4ccccc4)N3C2=O)C[C@@H]2c3cccc4[nH]cc(c34)C[C@H]21.CN1C[C@H](C(=O)N[C@]2(C)O[C@@]3(O)[C@@H]4CCCN4C(=O)[C@H](Cc4ccccc4)N3C2=O)C[C@@H]2c3cccc4[nH]cc(c34)C[C@H]21 [dihydroergotamine]
9 µM: [1] | [3] | [4] | [5] | [6] | [7]

CC[C@H]1CN2CCc3cc(OC)c(OC)cc3[C@@H]2C[C@@H]1C[C@H]1NCCc2cc(OC)c(OC)cc21 [emetine]
≤ 0.3 µM: all assays above

Cc1c(C(=O)Nc2cccc(C(F)(F)F)c2)cc(-c2ccccc2)n1CCCN1CCOCC1
9 µM: [1] | [3]

C=C1[C@@H](C)[C@H]2[C@H](Cc3ccccc3)NC(=O)[C@]23OC(=O)C=C[C@H](O)CCC[C@@H](C)CC=C[C@H]3[C@@H]1O [Cytochalasin B]
≤ 0.3 µM: [1]
3 µM: [4] | [6] | [7] | [10]
1 µM: all other assays above

C/C=C(/C)C(=O)O[C@H]1C(C)=C2[C@H]([C@@H]1OC(=O)CCCCCCC)[C@@](C)(OC(C)=O)C[C@H](OC(=O)CCC)[C@@]1(O)[C@H]2OC(=O)[C@@]1(C)O [Thapsigargin]
≤ 0.3 µM: all assays above

Cc1cc2c(C(C)C)c(O)c(O)c(C=O)c2c(O)c1-c1c(C)cc2c(C(C)C)c(O)c(O)c(C=O)c2c1O [gossypol]
3 µM: [1] | [3]
9 µM: all other assays above

CN1CCC2=C[C@H](O)[C@H]3OC(=O)c4cc5c(cc4[C@H]3[C@@H]21)OCO5 [Hippeastrine hydrobromide]
9 µM: [1]

C[C@]12CC[C@H]3[C@@H](CC[C@]4(O)C[C@@H](O)CC[C@]34C=O)[C@@]1(O)CC[C@@H]2C1=CC(=O)OC1 [Strophanthidin]
≤ 0.3 µM: all assays above
